Reference: PubChem BioAssay (Tox21)
Values joined by “and” are separate entries in the source; they are usually repeats but may differ in a detail not shown here. Equal values may be shown once. Active and inactive are the calls of the source. Entries that show only a call come without a potency. Calls follow the shape of the dose curve; as a rule, active = well fitted curve in the direction sought with a large enough effect in the repeat runs; inconclusive = weak or mixed curves; inactive = flat fitted curve, though single readings scatter.

Experiment: qHTS assay to test for compound auto fluorescence at 590 nm (red) in HEK293 cells (AID 720679)
Conditions: red autofluorescence 540/590 nm; series mostly up to 91.3 µM
From the text: National Center for Advancing Translational Sciences [NCATS]
NIH Chemical Genomics Center [NCGC]
U.S. Environmental Protection Agency [EPA]
National Institutes of Environmental Health Sciences [NIEHS]
National Toxicology Program [NTP]
U.S. Food and Drug Administration [FDA]
Compound auto fluorescence often interferes with screening of the compound library against various biological targets and signaling pathways. Some of these compounds may have fluorophoric properties. Such properties may interfere with the assay outputs resulting in false positives and/or negatives. To decrease such complications and ensure the compound activities are relevant in terms of biological response, the Tox21 10K compound library was screened for auto fluorescence.
From the fluorophores used as reporter signals in our screening assays, the auto fluorescence equivalencies of compounds against three fluorophores have been evaluated: Triamterene, Fluorescein and Rose Bengal sodium for blue, green and red fluorescence, respectively. The fluorescence intensities were measured using Excitation/Emission wavelengths at 405/460nm, 485/535nm and 540/590nm for blue, green and red labels, respectively. This assay includes the red fluorescence data.
Tox21 Assay Protocol Summary:
2,000 HEK293 cells in 5 uL of culture medium containing 10% dialyzed FBS per well were dispensed into black wall/clear bottom 1536-well plates using a Multidrop Combi Dispenser (Thermo Scientific). The assay plates were incubated for 4-5 hr at 37C to allow cell attachment to the well bottom, followed by the transfer of 23 nL compound or DMSO vehicle by a pintool work station (Kalypsys, San Diego, CA). After the assay plates were incubated overnight at 37C and 5% CO2, fluorescence intensities in the assay plates were measured by an Envision (PerkinElmer, Shelton, CT) plate reader using three labels for measuring blue, green and red fluorescence at […] 460, 535 and 590nm respectively.
Potency is read from the fitted curve at half-maximal effect; tags tell the direction and shape of the fitted curve or compound fluorescence and quenching.

Row | Compound | Potency
1 | CC(=O)Oc1ccccc1C(=O)Nc1ncc([N+](=O)[O-])s1 | inactive
2 | CCC(C)c1ccccc1O (stereo not given) | inactive
3 | Cc1ccc(C)c(O)c1C | inactive
4 | c1ccc2c(c1)Oc1ccccc1S2 | inactive
5 | c1cc(N(CC2CO2)CC2CO2)ccc1OCC1CO1 (stereo not given) | inactive
6 | Cc1ccc(C(=O)c2cc(O)c(O)c([N+](=O)[O-])c2)cc1 | inactive
7 | c1ccncc1 | inactive
8 | CC(C(=O)O)c1cccc(C(=O)c2ccccc2)c1 (stereo not given) | inactive
9 | CCC(C)(O)CCCC(C)C (stereo not given) | inactive
10 | CCCCC(CC)COCC1CO1 (stereo not given) | inactive
11 | CC(CCC(=O)O)(c1ccc(O)cc1)c1ccc(O)cc1 | inactive
12 | O=Cc1ccccc1O | inactive
13 | CN(C)C(=N)N=C(N)N | inactive
14 | CCCc1c(OCCCCc2nn[nH]n2)ccc(C(C)=O)c1O | inactive
15 | NNc1ccc(C(=O)O)cc1 | inactive
16 | CCCCCCCCCC(=O)OC | inactive
17 | O=C(c1ccc(OCCN2CCCCC2)cc1)c1c(-c2ccc(O)cc2)sc2cc(O)ccc12 | inactive
18 | OC[C@H]1O[C@@H]2O[C@H]3[C@H](O)[C@@H](O)[C@@H](O[C@H]4[C@H](O)[C@@H](O)[C@@H](O[C@H]5[C@H](O)[C@@H](O)[C@@H](O[C@H]6[C@H](O)[C@@H](O)[C@@H](O[C@H]7[C@H](O)[C@@H](O)[C@@H](O[C@H]8[C@H](O)[C@@H](O)[C@@H](O[C@H]1[C@H](O)[C@H]2O)O[C@@H]8CO)O[C@@H]7CO)O[C@@H]6CO)O[C@@H]5CO)O[C@@H]4CO)O[C@@H]3CO | inactive
19 | O=CCCCC=O | inactive
20 | C[C@]12CC[C@H]3[C@@H](CCC4=CC(=O)CC[C@@]43C)[C@@H]1CC[C@@H]2C(=O)CO | inactive

Row | Compound | Potency
21 | CCCCC(CC)COC(=O)c1ccc(N(C)C)cc1 (stereo not given) | inactive
22 | CC(=O)c1ccccn1 | inactive
23 | CCCCNS(=O)(=O)c1ccccc1 | inactive
24 | Cc1c(C(N)=O)cc([N+](=O)[O-])cc1[N+](=O)[O-] | inactive
25 | CCOCCOCCO | inactive
26 | O=C(c1ccccc1)c1ccccc1O | inactive
27 | C=C(C)C(=O)OCCOC(=O)C(=C)C | inactive
28 | CC(=O)CC/C=C(\C)CCC=C(C)C | inactive
29 | CN1C(C(=O)Nc2ccccn2)=C(O)c2ccccc2S1(=O)=O | inactive
30 | CN(C)CCN(Cc1cccs1)c1ccccn1 | inactive
31 | Cc1c(OCC(F)(F)F)ccnc1CS(=O)c1nc2ccccc2[nH]1 (stereo not given) | inactive
32 | CC(C)OB(OC(C)C)OC(C)C | inactive
33 | C/C=C/C(=O)O | inactive
34 | C[C@]12CCC(=O)C=C1CC[C@@H]1[C@@H]2C(=O)C[C@@]2(C)[C@H]1CC[C@]2(O)C(=O)CO | inactive
35 | O=C(Nc1ccc(Cl)cc1)Nc1ccc(Cl)c(Cl)c1 | inactive
36 | O=C1OC2(c3cc(Br)c(O)c(Br)c3Oc3c2cc(Br)c(O)c3Br)c2c(Cl)c(Cl)c(Cl)c(Cl)c21 | 2.51 µM [fluorescent] (active) and 14.1 µM [fluorescent] (active)
37 | COc1cccc2c1C(=O)c1c(O)c3c(c(O)c1C2=O)C[C@@](O)(C(=O)CO)C[C@@H]3O[C@H]1C[C@H](N)[C@H](O)[C@H](C)O1 | inactive
38 | CCC(C)OC(=O)c1ccc(O)cc1 (stereo not given) | inactive
39 | O=C(/C=C/c1ccccc1)OCc1ccccc1 | inactive
40 | Cc1cc2nc3c(=O)[nH]c(=O)nc-3n(C[C@H](O)[C@H](O)[C@H](O)CO)c2cc1C | inactive
